Compound activity deposited in PubChem by National Center for Advancing Translational Sciences (NCATS).
A selection: hits, their analogues and other compounds. The true share with any hit is near 8.5%.
NPSR antag – blocks cAMP signaling of the human neuropeptide S receptor | CHO-NPSR cells, cAMP TR-FRET, antagonist mode | Q6W5P4 | 1% of 220,000 active | Potency, µM (series often up to 38.3 µM), without a hit: at the highest dose activity change, negative = inhibition, hits mostly inhibitors; further: potency means the concentration at half of the fitted maximal effect; nearly all actives have a fitted effect of over 50% in size
Target sequence (Q6W5P4 whole entry, looked up): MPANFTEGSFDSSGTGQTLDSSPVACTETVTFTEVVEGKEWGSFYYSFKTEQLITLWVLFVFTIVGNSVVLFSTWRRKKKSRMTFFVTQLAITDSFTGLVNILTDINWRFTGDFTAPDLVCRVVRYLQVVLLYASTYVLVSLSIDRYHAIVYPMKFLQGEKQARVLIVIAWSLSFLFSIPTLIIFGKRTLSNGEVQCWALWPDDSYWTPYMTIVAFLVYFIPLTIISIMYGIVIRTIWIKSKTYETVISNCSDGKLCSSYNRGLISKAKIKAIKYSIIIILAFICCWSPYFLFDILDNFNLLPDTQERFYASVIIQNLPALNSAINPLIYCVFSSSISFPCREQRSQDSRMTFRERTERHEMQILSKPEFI
ALDH1A1 inh – inhibitors of human aldehyde dehydrogenase 1A1; P00352; Purified ALDH1A1, NADH fluorescence, propionaldehyde substrate; Potency, µM (highest dose often 75.3 µM), inactives show top-dose activity, negative = inhibition, hits mostly inhibitors; 7.3% of 220,000 active; active means well fitted inhibition curve with a large enough effect, not every such curve was filed as active; inconclusive means small, poorly fitted or top-dose-only effect, or another doubt; inactive means no such curve, though single readings can be large or run the other way;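 further: potency means the concentration at half of the fitted maximal effect; plate controls were no enzyme wells and a reference inhibitor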
Sfp inh – inhibitors of Bacillus subtilis Sfp phosphopantetheinyl transferase | Q9F4F7 | Biochemical Sfp PPTase activity, qHTS | Potency, µM, inactives show largest response in the series, negative = inhibition, hits mostly inhibitors | 3.5% of 310,000 active;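 further: the enzyme is Sfp with the accession as filed and its product quenches rhodamine fluorescence; potency means the concentration at half of the fitted maximal effect; 0% = enzyme reaction without inhibitor and -100% = no enzyme wells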
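Compounds were incubated with enzyme (final 15 nM) for 15 min at room temperature before substrate addition started the reaction. Fluorescence at 525 nm excitation, 598 nm emission was recorded immediately and after 30 minutes.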
JMJD2E inh – blocks human JMJD2E demethylase activity | B2RXH2 | JMJD2E catalytic domain, FDH-coupled NADH fluorescence (FDH is formaldehyde dehydrogenase) | Potency, µM (top dose mostly 57.1 µM), inactives show at the top dose activity change, negative = inhibition, actives largely listed as inhibitors | 1.6% of 230,000 active; active means well fitted inhibition curve with a large enough effect, not every such curve was filed as active; inconclusive means small, poorly fitted or top-dose-only effect, or another doubt; inactive means no such curve, though single readings can be large or run the other way;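 further: potency means the concentration at half of the fitted maximal effect; 0% = wells with enzyme and -100% = buffer wells without enzyme; nearly all actives have a fitted effect of over 50% in size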
Coupling enz – inhibits coupling enzyme system, counter-screen for aldolase hits; AID 2472; coupling enzyme system counterscreen, AmpLite Red fluorescence; 0.67% of 290,000 active; activity change, negative = inhibition, % at 58.2 µM, hits read low; in the data active means activity change below about -30%
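Counterscreen lacking aldolase: glyceraldehyde-3-phosphate coupling-enzyme reagent preincubated 10 min at RT with compound (at 57.5 uM final), then substrate/coupling system with AmpLite Red added; fluorescence read at 525/598 nm after 20 min RT.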
GoLoco inh red – RGS12 GoLoco-Gai1 interaction inhibition; P63096; Gai1:RGS12 GoLoco peptide FP, rhodamine, 10 min; Potency, µM (doses to about 61.6 µM), for inactives: at the top dose activity, negative = inhibition, hits mostly inhibitors; 0.44% of 230,000 active; active means well fitted inhibition curve with a large enough effect, not every such curve was filed as active; inactive means no such curve, though single readings can be large or run the other way; further: potency means the concentration at half of the fitted maximal effect; nearly all actives have a fitted effect of over 30% in size
Target sequence (P63096 whole entry, looked up): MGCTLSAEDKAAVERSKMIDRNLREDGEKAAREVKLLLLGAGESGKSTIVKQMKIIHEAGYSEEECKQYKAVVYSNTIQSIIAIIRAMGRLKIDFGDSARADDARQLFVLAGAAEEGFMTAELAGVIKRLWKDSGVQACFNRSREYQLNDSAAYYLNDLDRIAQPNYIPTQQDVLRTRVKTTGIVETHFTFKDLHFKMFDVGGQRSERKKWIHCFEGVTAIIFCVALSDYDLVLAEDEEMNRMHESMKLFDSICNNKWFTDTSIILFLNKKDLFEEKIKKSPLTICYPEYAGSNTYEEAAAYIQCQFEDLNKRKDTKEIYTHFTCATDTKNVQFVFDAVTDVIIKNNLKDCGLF
Active calls of the source: *; u = inconclusive; x = not tested or not shown; ! = a repeat was not active; [ ] = dose if it differs, or a comment. Unless noted, the call rests on the fitted dose curve; in most records, active means well fitted curve in the direction sought with a large enough effect; inconclusive means small, poorly fitted or top-dose-only effect, or another doubt; inactive means no such curve, though single readings can be large; an effect the other way counts as inactive or inconclusive. Unless noted, on the % scale 0 is the no-effect control and ±100 the full control effect.

SMILES	NPSR antag	ALDH1A1 inh	Sfp inh	JMJD2E inh	Coupling enz	GoLoco inh red
CC1CCC(NC(=O)Nc2cccs2)CC1 (configuration not stated)	0%[46.1 µM]	u	-20%	-9%	0	11%
COC(=O)C1Sc2[nH]c(=O)sc2C2c3ccccc3OC(=O)C12 (configuration not stated)	-18%[46.1 µM]	u	17%	2%	0	-11%
Cc1ccc(/C=C2\SC(=S)N(CC3CCCO3)C2=O)o1 (configuration not stated)	u	x	10µM*	u	-22	92%
S=C(c1c[nH]c2ccccc12)N1CCOCC1	10%	20µM*	22µM*	-27%	11	-2%
COc1cc(C2OCC3C(c4ccc(OC5OC(CO)C(O)C(O)C5O)c(OC)c4)OCC23)ccc1O (configuration not stated)	-15%	-9%	-6%	28µM*	-1	-12%
Cc1ccccc1-c1ccc2ncnc(NCCN3CCOCC3)c2c1	x	u	7%	x	0	-4%
O=C(CSc1nncc2ccccc12)Nc1ccc(C(=O)O)cc1	x	x	50µM*	x	x	x
CN(Cc1ccncn1)C(=O)C1CCC(=O)N(Cc2cccc(C(F)(F)F)c2)C1 (configuration not stated)	x	x	-3%	x	1	x
Cc1ccc(N(CC(=O)NCCSCc2ccco2)S(C)(=O)=O)cc1	-9%[46.1 µM]	8.9µM*	-18%	-2%	-2	0%
Cc1c(NC(=S)NC(=O)c2cccc(Cl)c2)c(=O)n(-c2ccccc2)n1C	x	x	-6%	x	1	x
Nc1nnc(SCC(=O)NN2C(=O)NC3(CCCCC3)C2=O)s1	16%	5%	11%	5%	1	-1%
C/C(=N\Nc1nccnc1Cl)c1ccc(F)cc1	-14%	-3%	22µM*	-22%	-2	1%
CCOC(=O)c1c(-c2cccs2)csc1NC(=O)CN1CCOCC1	-22%[46.1 µM]	-1%	-21%	u	5	2%
S=C1NC2=C(CCCC2=C2SCCCS2)C(c2ccccc2)N1 (configuration not stated)	-21%	1µM*	-12%	0%	1	-9%
Cn1c(C(=O)N2CCN(C(=O)c3ccco3)CC2)cc2c(=O)n3ccccc3nc21	12%[46.1 µM]	u	20µM*	2%	-6	-5%
COCCNC(=O)COC(=O)c1cc(-c2ccc(OC)cc2)nc2ccccc12	-29%	u	-6%	u	7	5%
CCN(CC)CCOc1ccc(Cc2ccccc2)cc1	x	-1%	79µM*!	-9%	0	-7%
O=C(NN=C1c2ccccc2-c2ccccc21)c1ccccn1	-16%[46.1 µM]	u	u	2%	-1	-12%
Cc1ccc(OCCC(=O)N2CCN(c3ccc(O)cc3)CC2)cc1	-24%	x	56µM*	-26%	-4	-16%
COc1nnnc2c1sc1nc(N3CCOCC3)c3c(c12)CC(C)(C)OC3	-3%[46.1 µM]	u	19%	0%	1	x
CC1CCN(CCCCOc2ccccc2Br)CC1	0%	u	50µM*	3%	1	5%
COc1ccc2nc(NC(=O)c3ccc(-c4cccc([N+](=O)[O-])c4)o3)sc2c1	32%	1%	13%	-8%	3	2.2µM*
O=C(/C=C/c1c(Cl)cccc1Cl)NCCc1ccccc1	-25%[46.1 µM]	12%	19%	6%	0	-7%
Cn1c(=O)nc2n(Cc3ccccc3)c3cccc(Cl)c3cc-2c1=O	0%	u	-15%	u	4	3%
Cc1ccn2c(C=O)c(-c3ccc(F)cc3)c(C=O)c2c1	-37%	13µM*	-9%	-7%	0	93%
SMILES	NPSR antag	ALDH1A1 inh	Sfp inh	JMJD2E inh	Coupling enz	GoLoco inh red
COc1cc(CC(=O)N(C)CC(=O)Nc2cc(C)ccc2C)cc(OC)c1OC	x	x	17%	x	-2	x
COc1ccc(-c2coc3cc(OC)cc(O)c3c2=O)cc1	-9%[46.1 µM]	-1%	12%	0%	x	9%
O=C(O)c1cc2cc(Cc3cccnc3)ccc2o1	-1%[46.1 µM]	3%	40%	0%	9	28µM*!
Cc1nc(CCNC(=O)c2cc(COc3ccc(F)cc3Cl)on2)sc1C	-22%	x	40µM*	u	0	12%
O=C(OCC(=O)N1CCCc2ccccc21)c1cc(Cl)ccc1O	x	x	8%	x	x	x
O=C(Nc1nc(-c2ccccn2)cs1)C12CC3CC(CC(O)(C3)C1)C2	-8%	u	40µM*	u	-4	8%
COc1cccc(NC(=O)c2ccnc(N3CCC(C(=O)NCc4ccccc4OC)CC3)c2)c1	x	x	-25%	x	2	x
O=C(O)CCN1C(=O)C(=C2CCCCCC2)SC1=S	-16%[46.1 µM]	u	50µM*	u	-2	1%
COc1ccccc1N1C(=O)[C@@H]2[C@H](C1=O)[C@H](C(=O)c1ccc(OC(C)=O)cc1)N1N=CC=C[C@@H]21	2%	x	-17%	-24%	-8	118%
CCc1cc2ccc(OC)cc2nc1SCC(=O)NNC(=O)c1ccco1	44%	6.3µM*	-5%	-12%	5	34%
COc1ccc(-n2c(=O)c(-c3ccc(Cl)cc3)nc3cnc(N(C)C)nc32)cc1	x	u	-1%	x	0	12%
Cc1ccc(-c2cc(C(=O)Nc3ccc(S(=O)(=O)Nc4nccs4)cc3)c3ccccc3n2)c(C)c1	-17%[46.1 µM]	u	20µM*	1%	-1	x
COc1cccc(NC(=O)CCN2C(=O)c3ccc([N+](=O)[O-])cc3C2=O)c1	-4%	-5%	-3%	-1%	-4	-8%
CCC(=O)Nc1ccc(OCc2nc3ccccc3s2)cc1	6%	u	45µM*	-28%	0	2%
CC(=O)c1ccc(NC(=S)NNC(=O)c2ccncc2)cc1	23%	u	-2%	u	1	5%
Cc1cc(C)c2cc(C#N)c(N3CCCN(C(=S)NCCCN(C)C)CC3)nc2c1	x	x	-8%	x	0	x
NNC(=O)/C=C/c1ccc(Cl)cc1Cl	5%	13µM*	1%	136%	-2	6%
COC(=O)CCCC1=CC2=C(c3ccccc3)C(=O)C(C)(OC(=O)C3CCCC3)C(=O)C2=CN1Cc1ccco1 (configuration not stated)	-13%	-12%[13.5 µM]	56µM*!	18µM*	-10	-7%[14.2 µM]
COc1ccc(-n2nnnc2SCC(=O)N2CCN(C(=O)c3ccco3)CC2)cc1OC	34%	32µM*	-10%	21%	2	-19%
N#CC(c1ccc(Cl)cc1)c1ccc2c(C(F)(F)F)cc(C(F)(F)F)nc2n1 (configuration not stated)	6.3µM*	1%	11%	0%	-2	18%
COC(=O)c1sccc1NC(=O)CC1C(=O)NCCN1C(=O)c1ccc(C)c(C)c1 (configuration not stated)	-23%	x	18%	-7%	0	5%
Cc1cccc(C)c1N(C(=O)c1ccco1)C(C(=O)NC1CCCC1)c1ccncc1 (configuration not stated)	x	x	22%	x	0	x
O=C(NC(Cc1ccccc1)C(=O)O)/C(=C\c1ccco1)NC(=O)c1ccccc1 (configuration not stated)	11%	9%	35µM*	u	-3	0%
Cc1ccc(SCC(CC(C)C)N2CCN(C)CCC2=O)cc1 (configuration not stated)	x	x	9%	x	3	x
